HSP90 inh = inhibitors of HSP90 luciferase refolding in rabbit reticulocyte lysate; inhibition, % at 5.6 µM; 290,000 compounds, 0.91% hits; luciferase refolding luminescence, 3 h;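 active = inhibition above the screen-wide mean plus 3 SD, computed separately per campaign, cut at about 16% in these data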;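 note: 0% = DMSO wells and 100% = 60 µM geldanamycin wells; inhibitors lower the luminescence because luciferase stays unfolded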
SENP6 block = blocks the human protease SENP6 | Q9GZR1 | Recombinant SENP6 catalytic domain, aminoluciferin luminescence | inhibition, % at 10 µM | 330,000 compounds, 1.8% hits;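 active = inhibition above about 50% at the single tested dose, limit read from the data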;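 note: plate controls were DMSO wells with enzyme for no effect and DMSO wells lacking enzyme for full effect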
Target sequence (Q9GZR1 628-1112 limits assumed): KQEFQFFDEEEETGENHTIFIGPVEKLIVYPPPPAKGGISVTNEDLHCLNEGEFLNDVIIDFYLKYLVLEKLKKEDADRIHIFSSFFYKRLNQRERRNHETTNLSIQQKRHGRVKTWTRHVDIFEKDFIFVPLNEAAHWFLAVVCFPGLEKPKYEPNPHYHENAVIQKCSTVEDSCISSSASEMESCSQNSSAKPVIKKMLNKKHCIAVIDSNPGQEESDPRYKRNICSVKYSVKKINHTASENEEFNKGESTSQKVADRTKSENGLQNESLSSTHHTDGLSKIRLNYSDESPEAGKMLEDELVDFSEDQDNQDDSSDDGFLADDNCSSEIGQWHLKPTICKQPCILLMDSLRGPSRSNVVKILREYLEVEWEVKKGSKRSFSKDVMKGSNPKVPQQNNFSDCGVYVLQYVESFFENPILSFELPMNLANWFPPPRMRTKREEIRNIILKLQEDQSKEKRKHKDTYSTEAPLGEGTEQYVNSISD
SENP8 block-1 = SENP8 protease inhibition; purified SENP8, Z-RLRGG-aminoluciferin cleavage, luminescence; inhibition, % at 10 µM; 330,000 compounds, 1.2% hits; in the data active = inhibition above about 50%
Target sequence (Q96LD8 whole entry, looked up): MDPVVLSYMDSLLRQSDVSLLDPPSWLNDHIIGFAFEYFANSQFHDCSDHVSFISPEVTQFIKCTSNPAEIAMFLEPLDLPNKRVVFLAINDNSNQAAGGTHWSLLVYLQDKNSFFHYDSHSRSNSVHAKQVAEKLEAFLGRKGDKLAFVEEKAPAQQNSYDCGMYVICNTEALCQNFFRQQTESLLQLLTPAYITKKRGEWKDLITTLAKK
SENP8 block-2 = blocks human SENP8 cleavage of Nedd8 substrate; Q96LD8; recombinant SENP8, Nedd8 substrate fluorescence; inhibition, % at 20 µM; 360,000 compounds, 0.64% hits; in the data active = inhibition mostly above about 40%, no sharp cut-off; inactive = mostly below about 27%
SENP7 block = SENP7 protease inhibition. Q9BQF6. recombinant SENP7, Z-RLRGG-aminoluciferin luminescence, 40 min. inhibition, % at 5 µM. 330,000 compounds, 1.5% hits. AID 434973;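 active = inhibition above about 50% at the single test dose, limit read from the data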;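 note: plate controls were DMSO with enzyme for no effect and no enzyme buffer wells for full effect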
SENP8 conf = SENP8 (human) inhibition, single concentration confirmation. inhibition, % at 25 µM. 1,400 compounds, 15% hits. shares compounds with SENP8 block-2. purified SENP8, Nedd8-AMC/pro-Nedd8 cleavage fluorescence, 30 min; in the data active = inhibition mostly above about 39%, no sharp cut-off; inactive = mostly below about 34%
Active calls of the source: *; i = inactive; . = no result shown; ! = repeats disagree. Hits are enriched below; roughly 2.8% of the tested compounds scored in any of these assays.

SMILES | HSP90 inh | SENP6 block | SENP8 block-1 | SENP8 block-2 | SENP7 block | SENP8 conf
COc1cccc(N=Nc2c(=O)[nH]n3c(=O)cc(C)[nH]c23)c1 | 0.6 | 12.5 | -3.8 | 47.5* | -6.5 | 32.1
COC(=O)C1=COC(OC2OC(CO)C(O)C(O)C2O)C2C1C=CC2(O)CO (stereo not given) | . | -18.6 | -10.4 | 40.7* | 3.5 | 5.4
CCn1c(SCC(=O)N2CCCC(C)C2)nc2c1c(=O)n(C)c(=O)n2C (stereo not given) | 4.2 | -11.9 | -5.9 | 10.0 | -11.1 | .
Cc1ccc(S(=O)(=O)N2C(=O)CCC2C(=O)O/N=C(\N)c2ccc([N+](=O)[O-])cc2)cc1 (stereo not given) | 3.9 | -5.2 | 12.8 | 0.2 | 0.9 | .
Cc1nc2ccc(S(=O)(=O)Nc3ccc(-c4nc5cccnc5s4)cc3)cc2s1 | 2.8 | 9.1 | 4.4 | -417.3 | 7.3 | .
Cc1ccc(CNCC2CCCO2)s1 (stereo not given) | -2.2 | -17.5 | -3.1 | 9.2 | 0.7 | .
C[C@@H]1CN(c2nc3nonc3nc2N2CCSCC2)C[C@H](C)O1 | 3.1 | -3.7 | 0.7 | 40.6* | -5.0 | 19.3
CCC(C)[C@H](NC(=O)Nc1cccc(Cl)c1)C(=O)O (stereo not given in full) | 3.1 | -25.1 | -6.4 | 47.5* | -0.5 | 16.0
C[C@@H]1CN(C(=O)c2nc3ccc(Cl)cn3c2CN2CCc3sccc3C2)C[C@H](C)O1 | 3.1 | 7.9 | 3.6 | 43.1* | -4.1 | 21.0
CCN(CC)c1ccc(N=Cc2c(C)[nH]c3ccccc23)cc1 | 4.5 | 10.6 | -10.2 | 59.8* | 0.1 | 8.1
CCOC(=O)c1ccc(N/C=C2/CCCC(C)C2=O)cc1 (stereo not given) | 11.5 | 14.1 | 2.8 | -61.2 | -8.7 | .
Cc1ccc(NC(=S)N/N=C/c2ccc([N+](=O)[O-])s2)cc1 | 1.0 | 24.5 | 6.7 | 40.3* | 1.5 | 53.0*
Cc1cccc(C)c1NC(=S)/C(=C(\[O-])c1cccs1)[n+]1ccccc1 | 1.1 | -0.3 | -5.0 | 13.5 | 4.8 | .
NNc1nnc2c3cc(F)ccc3n(Cc3ccccc3)c2n1 | -2.0 | 11.2 | -4.3 | 37.2* | -10.0 | 14.4
CCOC(=O)c1c(N)c2cc([N+](=O)[O-])ccc2n1C | 0.0 | -12.8 | 0.6 | 47.1* | -8.7 | 7.4
Cc1ccc(Sc2ccc(/C=N/O)cc2[N+](=O)[O-])cc1 | -3.7 | 7.2 | -13.2 | 41.9* | 3.6 | 17.1
Cc1ccc(/C(N)=N/OC(=O)c2ccc3ccccc3c2)cc1 | -0.6 | -11.3 | -12.7 | -10.6 | 49.4 | .
COC(=O)C1CCN(CC(=O)N(C)c2c(N)n(Cc3ccccc3)c(=O)[nH]c2=O)CC1 | . | -18.7 | -14.7 | 3.9 | -5.5 | .
CCOC(=O)C1=C(COC(=O)CC(C)c2ccccc2)NC(=O)NC1C (stereo not given) | . | -9.4 | -4.1 | 7.8 | -0.3 | .
O=C1C(Cl)=C(N2CCN(Cc3ccccc3)CC2)C(=O)N1c1ccccc1 | 0.2 | -12.2 | -3.8 | 48.2* | -4.1 | 10.6
Cc1nnc(SCC(=O)NC(=O)NC(C)(C)C)s1 | -0.6 | -15.6 | -10.3 | -1.8 | -0.6 | .
CCCCCCN1C=CC=C/C1=C/C=C(C#N)C#N | -1.5 | -2.5 | -4.4 | 49.6* | -3.3 | 26.6
CCOC(=O)c1sc(-c2ccccc2)nc1C | 0.9 | 31.2 | 11.8 | 15.1 | 23.4 | .
COc1ccc(/C=N/Nc2nc(C)c([N+](=O)[O-])c(N(C)c3ccccc3)n2)cc1OC | -0.4 | -10.4 | 5.4 | 52.9* | 2.5 | 6.5
S=C(NCc1ccccc1)Nc1cccc2cnccc12 | -3.2 | -18.2 | -9.3 | -4.0 | -1.8 | .
SMILES | HSP90 inh | SENP6 block | SENP8 block-1 | SENP8 block-2 | SENP7 block | SENP8 conf
CCCc1nc2c(=O)[nH]c3ccccc3c2o1 | 0.8 | -17.5 | -0.3 | 21.8 | -4.4 | .
CNc1cccccc1=S | 5.2 | 3.1 | 5.3 | 62.1* | 6.7 | 10.1
CCCCNC(=O)/C=C1\Sc2ccccc2NC1=O | 0.0 | 10.6 | -7.2 | -224.3 | 7.0 | .
COc1ccc(C(=O)C(CCCCC(CN(C)C)C(=O)c2ccc(OC)cc2)CN(C)C)cc1 (stereo not given) | 0.3 | -10.4 | 0.0 | 41.7* | -0.5 | 12.3
CCOc1cc(/C=C2/SC(=Nc3ccccc3)N(Cc3cccnc3)C2=O)ccc1OCC#N | -4.9 | -20.6 | 4.3 | 40.2* | -0.2 | 15.2
O=C(Cc1cccc(NC(=O)C2CCN(C(=O)C3CCC3)CC2)c1)Nc1cccc(C(=O)N2CCCCC2)c1 | . | . | . | 4.2 | . | .
COc1ccc2c(c1)Cc1sc(NC(=O)c3cccnc3)nc1-2 | -5.8 | 89.0* | 85.8* | 63.9* | 84.3* | 24.8
COc1ccc(NC(=O)c2ocnc2C)cc1OC | 4.0 | -1.0 | -16.0 | 12.0 | -3.2 | .
C[C@@H]1CN(Cc2nc(-c3cccs3)no2)C[C@H](C)O1 | 2.4 | 1.4 | -11.1 | 42.4* | -12.8 | -5.6
Cc1ccc(NC2=C(C(=O)c3ccccc3)N(C)S(=O)(=O)c3ccccc32)cc1 | 2.6 | 0.0 | 7.9 | 45.5* | 4.2 | 32.8
CCn1c(SCc2cccc(C(=O)O)c2)nnc1-c1ccccc1 | -3.8 | -2.3 | 0.2 | 48.1* | 0.8 | 22.0
Cc1[nH]n(-c2ccc(Cl)cc2)c(=O)c1C=Nc1ccc(S(=O)(=O)N2CCOCC2)cc1 | -2.4 | 9.1 | -5.9 | 47.1* | 13.3 | 16.7
Cc1ccc2nc(-c3ccc(Cl)cc3)c(Cc3ccccn3)n2c1 | . | . | . | -381.7 | . | .
COc1ccc(-n2nc3ccc(N)cc3n2)cc1 | . | . | . | i | . | .
CCC(C)NCCOc1ccc(C)cc1[N+](=O)[O-] (stereo not given) | 1.5 | . | . | 40.2* | . | 22.3
Cc1cccc(N(C)C(=O)c2cc(S(=O)(=O)N3CCc4ccccc43)cn2C)c1 | -2.0 | -3.8 | -4.2 | 45.7* | -3.0 | -8.9
COc1ccc(CSC2=C(C#N)C(=O)NC3(CCCCC3)S2)cc1 | . | . | . | 28.4 | . | .
N#CC1=C(N)Oc2c(oc(CO)cc2=O)C1c1cccs1 (stereo not given) | 4.4 | 22.2 | -0.4 | 45.2* | 4.4 | 30.0
OCCCNc1nnc(-c2ccccc2)c2ccccc12 | -2.8 | -3.4 | -2.5 | 6.1 | -8.7 | .
O=C(CSc1nnc(NC(=O)c2ccco2)s1)Nc1ccccc1F | 3.5 | -2.2 | -0.7 | -17.0 | 7.6 | .
Cc1ccc(-c2noc(/C=C/c3ccccc3)n2)cc1 | -2.2 | 21.8 | 14.1 | 9.5 | 4.0 | .
CCCCCCN1C=CC=C/C1=C\C=C(C#N)C#N | -0.9 | -7.5 | -5.2 | 42.6* | -9.2 | 29.0
O=C(Nc1cccnc1)c1ccc(Cl)c(S(=O)(=O)N2CCCCC2)c1 | -3.3 | -2.4 | -4.2 | 6.7 | -10.8 | .
Cc1ccc(C2C(C#N)=C(N)Oc3n[nH]c(-c4cccs4)c32)cc1 (stereo not given) | 7.8 | -8.8 | -0.5 | 17.5 | 1.3 | .
CNc1ccc([N+](=O)[O-])cc1-c1nc2ccccc2[nH]c1=O | -0.1 | 0.5 | 7.0 | 41.9* | -9.8 | 14.6

Compound activity deposited in PubChem by several laboratories.
